# Assay outcomes deposited in PubChem BioAssay by several laboratories.
# An excerpt weighted towards active compounds, which were near 28% of everything screened.
# CYP2C19 activ – human CYP2C19 activators, primary screen, biochemical, luminescence. recombinant CYP2C19, luciferin-H EGE luminescence; hits give high values; 0 = fully inhibited enzyme, 1 = untreated enzyme. 96,000 tested, under 10 active. AID 1025, 2008. activation factor at 5 µM;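 active means activation factor of at least 2 at 5 µM in the primary screen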
# Target sequence (P33261 whole entry, looked up): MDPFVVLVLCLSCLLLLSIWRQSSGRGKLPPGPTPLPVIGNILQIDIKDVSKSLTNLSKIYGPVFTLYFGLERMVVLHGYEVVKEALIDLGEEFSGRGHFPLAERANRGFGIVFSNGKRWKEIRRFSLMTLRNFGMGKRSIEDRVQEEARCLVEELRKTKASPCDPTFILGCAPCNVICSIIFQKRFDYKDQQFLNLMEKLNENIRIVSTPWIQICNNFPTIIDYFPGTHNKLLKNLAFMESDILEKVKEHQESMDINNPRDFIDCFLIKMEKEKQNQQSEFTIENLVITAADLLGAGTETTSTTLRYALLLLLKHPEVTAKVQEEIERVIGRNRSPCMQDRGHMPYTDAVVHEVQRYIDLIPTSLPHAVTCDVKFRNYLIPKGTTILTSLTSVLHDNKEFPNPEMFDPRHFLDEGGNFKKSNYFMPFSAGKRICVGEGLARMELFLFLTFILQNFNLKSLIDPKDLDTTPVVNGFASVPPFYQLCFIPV
# CYP2C19 inh – blockers of cytochrome P450 2C19 activity – biochemical, luminescence, ADME assay, primary screen; AID 778, 2007; 96,000 tested, 21% active; CYP2C19 Supersomes, luciferin-H EGE luminescence, 30 min; P33261; inhibition, % at 5 µM;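 active means CYP2C19 inhibition above a set limit at 5 µM in the primary screen, cut at about 50% in these data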
# hDAT+cocaine – changed hDAT dopamine uptake under cocaine IC80, either direction, primary screen, cocaine antagonist project, cell-based, LLC-PK1 hDAT, [14C]-dopamine uptake, MLSMR; LLC-PK1 hDAT cells, [14C]-dopamine uptake with cocaine IC80; actives deviate in either direction; B-score at 10 µM; 110,000 tested, 1.3% active; AID 449768, 2010;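 active means Z score or B-score, a plate-position-corrected score, falls beyond the plate's 99.7% confidence bounds, in either direction; inactive means both scores lie inside the 99.7% bounds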
# D1 mod – D1 CRE-luciferase signal change, two-sided – cell-based, HEK293 D1, dopamine EC30, D1 allosteric modulator project, primary screen; D(1A) dopamine receptor (Homo sapiens), P21728; B-score at 10 µM; AID 641, 2007; 58,000 tested, 5.9% active; dopamine EC30 potentiation; actives deviate in either direction;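 active means luminescence count or its row- and column-corrected plate score outside the 99.7% band of the plate's sample wells, on either side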
# CYP2C9 activ – human CYP2C9 activators, primary screen, biochemical, luminescence; Cytochrome P450 2C9 (Homo sapiens), P11712; recombinant CYP2C9, luciferin-H conversion; hits give high values; factor 1 = untreated enzyme, 0 = blocked; activation factor at 5 µM; 96,000 tested, 1.4% active;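 active means activation factor of 2 or more for CYP2C9 at a 5 µM dose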
# CYP2C9 inhib – blockers of cytochrome P450 2C9 activity – biochemical, luminescence, ADME assay, primary screen. inhibition, % at 5 µM. AID 777, 2007. 96,000 tested, 20% active. CYP2C9 Supersomes, luciferin-H conversion;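 active means blocking of liver enzyme CYP2C9 beyond about 50% at 5 µM, limit read from the data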
# A number is an active result; i = inactive; nt = no result shown.
SMILES,CYP2C19 activ,CYP2C19 inh,hDAT+cocaine,D1 mod,CYP2C9 activ,CYP2C9 inhib
CC(C)CCSc1nc(N2CCOCC2)c2c(c1C#N)CC(C)(C)OC2,i,63,i,i,i,98
CC1CCCC(C)N1C(=O)Cn1c(=O)sc2ccccc21 (configuration not stated),i,66.9,i,i,i,i
O=C(NCc1ccccc1F)c1ccc2c(c1)OCO2,i,73,i,nt,i,i
Cc1ccc(NS(=O)(=O)c2ccc(NC(=O)c3ccc(-c4ccccc4)cc3)cc2)c(C)c1,nt,nt,i,nt,nt,nt
CCOC(=O)c1c(C)[nH]c(C(=O)COC(=O)c2ccc(N3CCCC3=O)cc2)c1C,i,i,i,i,i,89.9
C=CCn1c(SCC(=O)N2CCc3ccccc3C2)nc2ccccc2c1=O,i,74,i,nt,i,95
COc1cc(OC)nc(NC2OC(=O)c3ccccc32)n1 (configuration not stated),i,i,i,i,i,i
C=CCS/C(=N\n1cnc2ccccc2c1=O)N1CCCCC1,i,i,i,nt,i,51.3
COC(=O)CSc1nnc(CNC(=O)c2ccccc2OC)n1-c1ccc(OC)cc1,i,i,i,i,i,i
CCOC(=O)C1CCN(C(=O)Nc2ccc(Cl)cc2Cl)CC1,nt,nt,nt,i,nt,nt
COc1ccc(-c2csc(N(CC3CCCO3)C(=O)c3cccs3)n2)cc1 (configuration not stated),i,88,i,i,i,92
c1ccc(Oc2cnc3ccccc3n2)cc1,i,i,i,nt,i,i
CC(C)(C)c1[nH]nc2c1C(c1ccncc1)C(C#N)=C(N)O2 (configuration not stated),i,60.1,i,i,i,71.9
O=C(CN(Cc1ccco1)S(=O)(=O)c1cccs1)Nc1ccccc1C(F)(F)F,i,90.1,i,i,i,78.8
COc1cc(C)c(S(=O)(=O)N2CCOCC2)cc1C(C)C,i,53,i,i,i,i
O=C(Nc1nc2ccccc2n1CCOc1ccc(Cl)cc1)c1ccco1,i,i,i,i,i,i
Cc1c(C(=O)N(C)Cc2ccccc2)oc2ccc(S(=O)(=O)N3CCCC3)cc12,i,i,i,nt,i,95
COc1ccc(S(=O)(=O)N2CCC(O)(c3ccc(Cl)cc3)CC2)cc1,i,67.9,i,i,2.3,i
COc1ccc(-c2ccc(N(C)C)cc2)cc1[C@H]1[C@H]2C=CC[C@@H](C)[C@@H]2C(=O)N1Cc1ccccc1,nt,nt,i,nt,nt,nt
CCn1c(=O)n(CCOC)c(=O)c2c3c(sc21)CCCC3,nt,nt,i,6.3,nt,nt
CCCCOC(=O)/C(=C\c1ccc([N+](=O)[O-])o1)NC(=O)c1ccccc1,nt,nt,i,nt,nt,nt
COc1cc(OC)cc(C(=O)NCCn2ccc3ccccc32)c1,i,78,i,i,i,i
COc1ccc(Cc2nnc3n2N=C(c2cc4ccccc4o2)CS3)cc1OC,nt,nt,i,3.01,nt,nt
Cc1nc2sc(C(c3cccs3)N3CCN(c4ccccc4)CC3)c(O)n2n1 (configuration not stated),i,i,i,i,i,i
COc1ccc(C(=O)Cc2ccc(OC)c(OC)c2)cc1,i,i,i,nt,i,i
SMILES,CYP2C19 activ,CYP2C19 inh,hDAT+cocaine,D1 mod,CYP2C9 activ,CYP2C9 inhib
COc1ccc(-c2nc3n(c(=O)c2C#N)CCCS3)cc1,i,i,i,i,i,i
COC(=O)c1ccc(C(=O)OC)c(NS(=O)(=O)c2ccc(NC(C)=O)cc2)c1,i,61.7,i,i,i,89.9
C=CCCN(C(C(=O)OC)C(C)C)S(=O)(=O)c1ccccc1Br (configuration not stated),nt,nt,i,nt,nt,nt
COc1cc2c(cc1OC)C1(Nc3c-2c(C)nn3-c2ccccc2)C(=O)Nc2ccccc21 (configuration not stated),i,i,nt,nt,i,65.7
O=C(CS(=O)(=O)Cc1ccccc1)N1CCN(c2cccc(C(F)(F)F)c2)CC1,i,57,i,i,i,i
Cc1cccc(-n2c(C)nc3c(cnn3-c3ccc(F)cc3)c2=O)c1,i,i,i,i,i,i
O=C(Nc1ccc(OCC(=O)N2CCC(Cc3ccccc3)CC2)cc1)c1ccco1,i,95,i,nt,i,87
CCCC(=O)Nc1cccc(NC(=O)CN2CCN(c3ccccc3OC)CC2)c1,i,88,i,i,i,77
O=C(O)C1CCC(CNCc2cccnc2)CC1 (configuration not stated),nt,nt,nt,i,nt,nt
COC(=O)c1ccc(C2Nc3ccc(/C(C)=N/NC(=O)C(OC)c4ccccc4)cc3C3C=CCC32)cc1 (configuration not stated),i,i,i,nt,i,i
COc1ccc(OC(C)=O)c(C2c3cc(OC)c(OC)cc3CCN2C(C)=O)c1 (configuration not stated),i,i,i,i,i,i
Cc1ccc(Nc2ncc3c(n2)CC(c2ccco2)CC3=O)c(C)c1 (configuration not stated),i,i,i,i,i,67.0
N#CC1=C(SCC(N)=O)NC2=C(C(=O)c3ccccc32)C1c1ccc(Cl)cc1 (configuration not stated),i,i,i,nt,i,63.0
COc1ccc(OC)c(NC(=O)C2CCN(c3nc(C)cc(C)n3)CC2)c1,i,i,i,i,i,i
CCc1cccc(CC)c1NC(=O)CSc1nnc(C(C)C)n1CC,i,i,i,i,i,i
CC(C)=CC(=O)Nc1ccc2c(c1)OCO2,i,i,i,-5.2,i,i
O=C(O)c1cc(O)ccc1-c1ccc(O)cc1,i,i,i,i,i,i
N#Cc1c(NC(=O)COC(=O)c2ccc(F)cc2)sc2c1CCC2,i,i,i,nt,i,i
CC1CCN(CCCNC(=O)c2ccc(CSCc3cccc(Cl)c3)o2)CC1,i,i,i,nt,i,i
C=CCOc1c(CNc2ccc(S(N)(=O)=O)cc2)cccc1OC,nt,nt,i,nt,nt,nt
C=CCn1c(SCc2c(C)noc2C)nc2sc3c(c2c1=O)CCCC3,i,i,i,nt,i,77.6
C=CCc1cc(/C=N\NC(=O)CSc2nnc(CCCc3ccc(OC)c(C)c3)o2)cc(OC)c1O,i,86.3,i,nt,i,83.3
COC(=O)C1=CNC=C(C(=O)OC)C1c1ccc(C(=O)OC)cc1,i,98.8,i,i,i,95.2
CCn1c(=O)cc(SCC(=O)NCC2CCCO2)c2ccccc21 (configuration not stated),i,i,i,i,3.8,i
COc1ccc2c(c1)OCC1=C2CCC2(C)C(=O)CC=C12 (configuration not stated),i,i,nt,i,i,64.4
CCCCn1c(Cc2ccccc2)nnc1SCC(=O)Nc1cc(C)on1,nt,nt,i,nt,nt,nt
CCCCN1C(=O)c2ccc(C(=O)NC3=NCCS3)cc2C1=O,i,i,i,nt,i,72
